# Results from the OligoGym collection.
# Columns and labels:
# Assay in all cases: pooled miR-30 sensor sort-seq; sequence = guide strand
# Settings in all cases: shRNA
# KIF2C = target: KIF2C
# KIF25 = target: KIF25
# KIF26A = target: KIF26A
# KIR2DL5B = target: KIR2DL5B
# KPRP = target: KPRP
# KRT86 = target: KRT86
# L1TD1 = target: L1TD1
# LARP1B = target: LARP1B
# LIMK2 = target: LIMK2
# LILRB3 = target: LILRB3
# LILRA4 = target: LILRA4
# LIG4 = target: LIG4
# Also: reference of the scale not given here.
sequence,measurement,setting,value
TATGTGTCTTGCCACTTCCTGT,sensor-assay potency score (higher = more potent),KIF2C,-0.789
TAATTCCTAAGTCACTCTGTGG,sensor-assay potency score (higher = more potent),KIF25,-1.49
TTGAGCTCCACCAGCTTCGTGT,sensor-assay potency score (higher = more potent),KIF26A,-0.457
TAGCTTGTCGAGAAGCAGGGCA,sensor-assay potency score (higher = more potent),KIF26A,-0.503
TTGCTGTATGATCTCCTTGAGC,sensor-assay potency score (higher = more potent),KIF2C,-1.21
AACTACTTGAAGAGTTTCCTGT,sensor-assay potency score (higher = more potent),KIR2DL5B,0.126
TTGTCCTTGGTCTTGGAGGCGG,sensor-assay potency score (higher = more potent),KIF26A,-1.26
TTATTGTAAACTTCCACTATGG,sensor-assay potency score (higher = more potent),KIF25,-0.569
TACATGGGAGCTAGCAACCCGG,sensor-assay potency score (higher = more potent),KIR2DL5B,-1.49
TTGAAGAGTTTCCTGTGACAGA,sensor-assay potency score (higher = more potent),KIR2DL5B,-0.517
TCGCTTGAGCTCCACCAGCTTC,sensor-assay potency score (higher = more potent),KIF26A,-1.81
ACAAGCAGTGGGTCACTCGGGT,sensor-assay potency score (higher = more potent),KIR2DL5B,-0.672
TTGGAGTTGACGGATCTCCGTT,sensor-assay potency score (higher = more potent),KIF2C,-0.171
TTGCTCTTCCATCTCCTCGCTG,sensor-assay potency score (higher = more potent),KIF2C,-0.535
TTTTGTTGTAGAGCTCAGGGAC,sensor-assay potency score (higher = more potent),KIR2DL5B,0.231
TGAACCTGTAGACAACTTCATT,sensor-assay potency score (higher = more potent),KIF2C,-1.25
TTCTGTTTCCATTTGAATCAAC,sensor-assay potency score (higher = more potent),KIF2C,-0.604
TTTCTTGGCCAATTCTTGCTTA,sensor-assay potency score (higher = more potent),KIF2C,0.0812
TGTGCTGCTTCTACCTTGCTGG,sensor-assay potency score (higher = more potent),KIF26A,-0.279
TACACCTTGATCTCGAACGGCT,sensor-assay potency score (higher = more potent),KIF26A,-0.449
ATAACACAAACATTGTACCCAT,sensor-assay potency score (higher = more potent),KIF25,0.237
TAGTTGTTGCAGGTAGCCCTTG,sensor-assay potency score (higher = more potent),KPRP,-0.668
TTGAACCACCACTTGGCTCTGG,sensor-assay potency score (higher = more potent),KPRP,0.211
TAGTAGTGCCCACCACCACGTT,sensor-assay potency score (higher = more potent),KRT86,-1.34
ATCATTACTATTGTATTCGTTA,sensor-assay potency score (higher = more potent),L1TD1,-0.576
TATCTCGCTTCCAACTTCGTGT,sensor-assay potency score (higher = more potent),LARP1B,-0.146
TAAATGTGTTTTTTCGTCCTAT,sensor-assay potency score (higher = more potent),LARP1B,0.39
TCGTTGACAGTCCTGTACCATA,sensor-assay potency score (higher = more potent),LIMK2,-1.6
TATGCAGTCGGTACTCCTGGGC,sensor-assay potency score (higher = more potent),LILRB3,-0.223
TAGCATCTGAATGTACCCCTGT,sensor-assay potency score (higher = more potent),LILRA4,0.139
TTTATATACATCTCCATCTTTG,sensor-assay potency score (higher = more potent),LIG4,-1.01
TTCTTCAGGAGTCTGCTCGTTA,sensor-assay potency score (higher = more potent),LIG4,0.109
TACTTGATGGTGACCTTCCCTT,sensor-assay potency score (higher = more potent),LIMK2,-0.173
TCCTCAATCAGAGTGAACCTGC,sensor-assay potency score (higher = more potent),LILRA4,-0.933
TGCTGTGACGCTGACGTCGGAG,sensor-assay potency score (higher = more potent),LILRB3,-0.552
TTGTCCAACTTGATGAGGCAGT,sensor-assay potency score (higher = more potent),LIMK2,-0.14
